Screens (PubChem)
Shown is part of a subset that was picked to be rich in hits.
VDR inh: Inhibitors of the vitamin D receptor (VDR): qHTS. Vitamin D3 receptor (Homo sapiens), P11473. VDR-SRC2-3 peptide fluorescence polarization, 2 h. Potency, µM, inactives show max response, negative = inhibition, most hits filed as inhibitors. 400,000 compounds, 0.93% hits. AID 504847, 2011; also: % is scaled to controls: 0 for no effect and ±100 for the full control effect
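Measured by FP: displacement of SRC2-3 coactivator peptide from VDR by library compounds, following a two-hour ambient incubation.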
Sfp PPTase inh: qHTS Assay for Inhibitors of Bacillus subtilis Sfp phosphopantetheinyl transferase (PPTase); 4'-phosphopantetheinyl transferase ffp (Bacillus subtilis), Q9F4F7; Potency, µM, inactives show largest response in the series, negative = inhibition, actives largely listed as inhibitors; Biochemical Sfp PPTase activity, qHTS; 310,000 compounds, 3.5% hits;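 also: the enzyme is Sfp with the accession as filed and its product quenches rhodamine fluorescence; 0% = enzyme reaction without inhibitor and -100% = no enzyme wells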
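Buffer: 50 mM Hepes-Na pH 7.6, 10 mM MgCl2, 0.01% Nonidet P-40, 0.01% BSA. Enzyme 15 nM, pre-exposed to compound 15 min; substrates then added and fluorescence change tracked over 30 min.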
ALOX12 inh: Primary qHTS assay for inhibitors of human arachidonate 12S-lipoxygenase (ALOX12): Round 2; Polyunsaturated fatty acid lipoxygenase ALOX12 (Homo sapiens), P18054; purified 12hLO, xylenol orange hydroperoxide absorbance; Potency, µM (doses to about 108 µM), inactives show at the highest dose activity change, negative = inhibition, usual class: inhibitors; 580,000 compounds, 1.1% hits; AID 1671190, 2021; also: % is scaled to controls: 0 for no effect and ±100 for the full control effect
Target sequence (P18054 whole entry, looked up): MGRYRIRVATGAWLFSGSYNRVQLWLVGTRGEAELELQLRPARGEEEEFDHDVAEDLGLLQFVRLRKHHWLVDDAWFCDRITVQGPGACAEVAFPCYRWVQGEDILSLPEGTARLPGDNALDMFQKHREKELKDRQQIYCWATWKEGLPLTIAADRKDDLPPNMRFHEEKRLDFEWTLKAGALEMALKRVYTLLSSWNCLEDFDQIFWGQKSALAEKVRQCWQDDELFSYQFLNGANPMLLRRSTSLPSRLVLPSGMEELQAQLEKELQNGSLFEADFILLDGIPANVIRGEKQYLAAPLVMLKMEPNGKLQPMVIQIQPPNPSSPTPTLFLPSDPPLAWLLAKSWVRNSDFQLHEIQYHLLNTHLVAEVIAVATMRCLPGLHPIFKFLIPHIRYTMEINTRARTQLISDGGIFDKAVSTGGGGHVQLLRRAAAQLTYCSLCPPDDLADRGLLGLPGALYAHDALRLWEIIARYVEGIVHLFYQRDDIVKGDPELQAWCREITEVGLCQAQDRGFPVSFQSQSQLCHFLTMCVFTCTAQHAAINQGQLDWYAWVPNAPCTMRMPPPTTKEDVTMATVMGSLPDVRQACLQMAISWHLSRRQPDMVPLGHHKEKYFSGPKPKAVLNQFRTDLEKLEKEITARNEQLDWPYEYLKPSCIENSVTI
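Purified human 12hLO (150 nM final) in 25 mM Hepes, 0.01% Triton X-100, pH 7.0 was preincubated 15 min at room temperature with compound. Then 40 uM arachidonic acid was added, 30 min. Hydroperoxide was read by Fe-XO absorbance ratio 573/405 nm.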
G9a block: qHTS Assay for Inhibitors of Histone Lysine Methyltransferase G9a; Histone-lysine N-methyltransferase EHMT2 (Homo sapiens), Q96KQ7; G9a H3K9 monomethylation, AlphaScreen, 2 h; Potency, µM (top dose mostly 102 µM), for inactives: at the top dose activity, negative = inhibition, hits mostly inhibitors; 350,000 compounds, 8.8% hits; also: % is scaled to controls: 0 for no effect and ±100 for the full control effect; nearly all actives have a fitted effect of over 75% in size
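Using a bead-based AlphaScreen, monomethylated H3K9 product from 2 h room-temperature reactions (G9a 20 nM, peptide 500 nM, SAM 20 uM) was detected with 0.5 ug/mL rabbit anti-H3K9me1 antibody.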
GRP78 ERSR act: qHTS for Inducers of the Endoplasmic Reticulum Stress Response (ERSR) in Human Glioma: qHTS; U87-MG GRP78 promoter luciferase reporter, 16 h; 420,000 compounds, 0.02% hits; Potency, µM, for inactives: top-dose activation, actives largely listed as activators; also: series mostly up to about 76 µM; % of control where 0% means no effect; nearly all actives have a fitted effect of over 35% in size
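Stably transfected U87-MG human glioma cells carrying a GRP78-based luminescent sensor were seeded at 1000 cells/well, pin-dosed with compounds and incubated 16 h. Luciferase reagent was then added, and end-point luminescence was read after 10 min at room temperature.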
Active calls of the source: *; ? = inconclusive; . = not tested or not shown; [ ] = remark or other dose. Calls follow the shape of the dose curve; as a rule, active = well fitted curve in the direction sought with a large enough effect; inconclusive = small, poorly fitted or top-dose-only effect, or another doubt; inactive = no such curve, though single readings can be large; an effect the other way counts as inactive or inconclusive. Potency is read from the fitted curve at half-maximal effect.

SMILES	VDR inh	Sfp PPTase inh	ALOX12 inh	G9a block	GRP78 ERSR act
CCN(c1ccc(NC(=O)CCNC(=O)c2ccco2)cc1)C(C)C	-2%	-4%	-7%	5µM*	-3%
CCCCn1c(NC(=O)c2ccco2)c(S(=O)(=O)c2ccc(C)cc2)c2nc3ccccc3nc21	?	?	?	?	1%
CNC(=O)CSc1nnc(NC(=O)C2CC(=O)N(c3ccccc3OC)C2)s1 (configuration not stated)	-8%	50µM*	-29%	10µM*	-5%
O=c1cc(N2CCN(c3ccccc3)CC2)[nH]c(=O)n1C1CCCCC1	6%	13%	3%	3%	-5%
O=C1/C(=C\c2ccc(O)cc2)SC(=S)N1Cc1ccccc1	23%	-10%	?	.	0%
NC(=O)c1cccc(C(=O)Nc2cccc3cccnc23)c1	.	.	-31%	.	.
CN(C)CCN(Cc1ccc(F)cc1)C(=O)c1cccc(S(C)(=O)=O)c1	.	.	-1%	.	.
O=C(/C=C/c1ccco1)NC(=S)Nc1ccc(O)c(-c2nc3ccccc3s2)c1	-9%	-19%	?	40µM*	-2%
CCn1cnc2c1c(=O)n(CC(=O)NCC1(c3ccccc3)CC1)c(=O)n2Cc1ccccc1	.	.	29%	.	.
CCNc1nc(NCC)n2c(SCC(=O)Nc3ccc(C)c(C)c3)nnc2n1	10%	.	12%	3.5µM*	2%
COc1ccc(N(CC(=O)NC2CCS(=O)(=O)C2)S(=O)(=O)c2ccc(Cl)c(Cl)c2)cc1 (configuration not stated)	0%	.	-1%	50µM*	3%
Cc1onc(-c2ccccc2)c1C(=O)NNC(=S)NC(=O)/C=C/c1cccs1	-21%	26%	?	13µM*	6%
Cc1sc2ncnc(Sc3ccccc3C(=O)Nc3ccc(Br)cc3)c2c1C	?	50µM*	10µM*	8.9µM*	3%
CCCn1ncc(-c2nc(-c3ccncc3)no2)c1C	.	.	142%	.	.
CC(C)(c1ccccc1)c1cccc(C(C)(C)c2ccccc2)c1O	.	.	-8%	.	.
Cc1nc2nc(SCC(=O)NCCCN3CCCCCC3)nn2c(C)c1Cc1ccccc1Cl	-1%	-15%	0%	79µM*	-1%
CCOC(=O)c1ccccc1NC(=O)COc1coc(CN2CCc3ccccc32)cc1=O	6%	.	-22%	40µM*	0%
O=S(=O)(c1cccc2nsnc12)N1CCCCCC1c1ccccc1Cl (configuration not stated)	.	.	-14%	.	.
CCCn1nnnc1NCc1ccc(F)cc1	9%	-3%	-2%	.	5%
Cc1ccc(S(=O)(=O)N2CCOCC2)cc1NC(=O)COC(=O)c1ccc(Br)cc1	-10%	.	-9%	.	-2%
CCOC(=O)C1=C(C)N(CCCCCC(=O)O)C(=O)NC1c1ccccc1Cl (configuration not stated)	-1%	?	-10%	56µM*	-3%
COc1ccc(C(=O)/C(=C\c2sccc2C)c2nc3ccccc3o2)cc1	.	-3%	.	?	.
O=C(Cc1ccccc1)N/N=C/c1cccn1-c1ccc([N+](=O)[O-])cc1	-15%	-16%	-29%	7.1µM*	-4%
CCCNC(=O)Cn1c(C)ccc(NC(=O)Nc2ccc(OC)cc2)c1=O	.	.	-6%	.	.
Nc1nc(-c2ccc(-c3ccccc3)cc2)cs1	?	-40%	0%	45µM*	-1%
SMILES	VDR inh	Sfp PPTase inh	ALOX12 inh	G9a block	GRP78 ERSR act
Nc1nc(-c2cccc(NS(=O)(=O)c3ccccc3)c2)cs1	-19%	0%	?	45µM*	-1%
O=C1CCN(C(=O)CC2CCCC2)CCCC(c2nc(-c3cccnc3)no2)CCN1 (configuration not stated)	.	.	33%	.	.
Cc1cc(C2=CC(C)(c3cc(C)oc3C)Nc3nc(C(F)(F)F)nn32)c(C)o1 (configuration not stated)	.	13µM*	.	?	.
N#CCCN(Cc1cccnc1)C(=S)NC(=O)c1ccco1	-7%	12%	?	10µM*	-5%
CC(C)SCC(=O)Nc1ncc2c(n1)-c1ccccc1CC2	7%	-2%	?	20µM*	1%
O=C(Cn1nc(C(F)F)cc1C(F)F)NNC(=S)Nc1ccc([N+](=O)[O-])cc1	-1%	7%	?	20µM*	-3%
CCOC(=O)c1c(NC(=O)c2cc(-c3cccc(Cl)c3)on2)sc(C)c1C	-15%	.	6%	13µM*	-2%
O=C(C1=C(O)C(=O)N(CCN2CCOCC2)C1c1ccc(F)cc1)c1cc2ccccc2o1 (configuration not stated)	-13%	21%	?	35µM*	-1%
CC(=O)c1ccc(N2CCN(C(=O)c3cc4c(C)nc5ccccc5c4o3)CC2)cc1	3%	-8%	-21%	12%	-4%
Cc1ccccc1NC(=O)C(=O)c1c[nH]c2ccccc12	.	.	-3%	.	.
COC(=O)c1ccc(NN=Nc2ccc(C)cc2)cc1	?	-17%	18µM*	7.9µM*	-5%
Cc1ccc(NC(=S)NC2CCCCC2)cc1S(=O)(=O)N(C)C	-1%	-45%	?	40µM*	1%
N#C/C(=C\c1ccc(N2CCOCC2)o1)c1ccccc1	-93%	25µM*	20µM*	?	11%
CCN1C(=O)/C(=C2/C=Cc3ccccc3N2C)OC1=S	9%	-19%	-7%	20µM*	3%
COc1ccc(-n2c(SCC(=O)NCCC(C)C)nc3ccsc3c2=O)cc1	-2%	?	0%	25µM*	-4%
CCn1nc(C(=O)Nc2cccc(S(=O)(=O)N3CCCCCC3)c2)c2ccccc2c1=O	.	.	3%	.	.
Cc1ccc(NC(=O)CC2Oc3ccc(C)cc3NC2=O)cc1 (configuration not stated)	-23%	3%	9%[57.4 µM]	?	-3%
Nc1nc(-c2ccc3ccccc3c2)cs1	-1%	0%	0%	50µM*	4%
Cc1oc2cc(OCC(=O)O)ccc2c(=O)c1Oc1ccccc1Br	.	.	32µM*	.	.
Brc1ccc(C=Nc2ccc(Nc3ccccc3)cc2)s1	-18%	56µM*	.	8.9µM*	-1%
CCOC(=O)N1CCN(C(=O)C2CCN(C(=O)c3ccccc3C)CC2)CC1	22µM*	.	?	.	-19%
Cc1cccc(Nc2nc(N)c([N+](=O)[O-])c(N3CCC(C)CC3)n2)c1	-5%	1%	-14%	50µM*	-4%
NNC(=O)C1CCCN1S(=O)(=O)c1ccc(Cl)cc1 (configuration not stated)	12%	8%	1%	19%	3%
O=C(Nc1cccc2cccnc12)c1cc(-c2ccccc2)nc2ccccc12	.	.	-25%	.	.
CCOC(=O)c1ccc2c(c1)[nH]c(=S)n2CC	6%	10%	-24%	?	7%
Cc1ccc(NC(=O)c2ccc3c(c2)NC(=O)c2ccccc2S3)cc1	0%	.	?	0%[59 µM]	-4%
COc1ccc(NC(=O)c2cc(-c3ccc(C)o3)nc3ccccc23)c(OC)c1	-6%	.	?	.	4%
